Each structure is given as a SMILES string. ± gives the standard deviation of the averaged measurements.

The subject of this assay is E. coli TESEC Mtb Alr. Nature of the assay: growth (OD600 after 10 h); higher = more growth (less inhibition). The conditions noted are these: compound 0.1 mM. The protocol:
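TESEC Mtb Alr E. coli, or the Alr+ wild-type control, in 384-well plates with Prestwick library compounds at 0.1 mM and 1% DMSO, across arabinose induction levels of 1E3 to 1E7 nM. Growth is read as OD600 after 10 h at 37 °C in triplicate biological replicates.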

The mark [1] stands for this setting: arabinose 1000 nM, raw OD600 reference: median of DMSO wells 0.294, cell-free background 0.041.
Where [2] appears, read: arabinose 10000 nM, raw OD600 reference: median of DMSO wells 0.264, cell-free background 0.041.
[3] abbreviates: arabinose 100000 nM, raw OD600 reference: median of DMSO wells 0.201, cell-free background 0.041.
The mark [4] stands for this setting: arabinose 1000000 nM, raw OD600 reference: median of DMSO wells 0.193, cell-free background 0.041.
Setting [5] is: arabinose 10000000 nM, raw OD600 reference: median of DMSO wells 0.146, cell-free background 0.041.

In the case of `COC(=O)Nc1nc2cc(C(=O)c3cccs3)ccc2[nH]1` [Nocodazole], the growth under setting [1] was 0.292 ± 0.018; the growth under setting [2] worked out at 0.269 ± 0.0045; the growth under setting [3] worked out at 0.211 ± 0.0085; the growth under setting [4] is 0.185 ± 0.0053; the growth under setting [5] stood at 0.142 ± 0.0038.
In the case of `CC(C)(C)NC(=O)[C@H]1CC[C@H]2[C@@H]3CC[C@H]4NC(=O)C=C[C@]4(C)[C@H]3CC[C@]12C` [Finasteride], the growth turned out to be 0.201 ± 0.015 under setting [1]; 0.201 ± 0.0065 under setting [2]; 0.133 ± 0.0022 under setting [3]; 0.0954 ± 0.00085 under setting [4]; 0.144 ± 0.0043 under setting [5].
Taken in the same sequence, the figures for `CC#C[C@]1(O)CC[C@H]2[C@@H]3CCC4=CC(=O)CCC4=C3[C@@H](c3ccc(N(C)C)cc3)C[C@@]21C` [Mifepristone] were 0.181 ± 0.013, 0.207 ± 0.016, 0.138 ± 0.0049, 0.0733 ± 0.003 and 0.1374 ± 0.00076.
In the same order, the values of `CC(C[N+](C)(C)C)OC(N)=O` (stereo not given) [Bethanechol chloride] are 0.283 ± 0.0042, 0.28 ± 0.0036, 0.195 ± 0.014, 0.222 ± 0.021 and 0.139 ± 0.0046.
In the same order, the values of `C=C1c2c(Cl)ccc(O)c2C(O)=C2C(=O)[C@]3(O)C(O)=C(C(N)=O)C(=O)[C@@H](N(C)C)[C@@H]3[C@@H](O)[C@H]12.O=C(O)c1cc(S(=O)(=O)O)ccc1O` [Meclocycline sulfosalicylate] are 0.0465 ± 0.0035, 0.04467 ± 0.00042, 0.047 ± 0.001, 0.04453 ± 0.00031 and 0.0463 ± 0.0019.
`Cc1cccc(N(C)C(=S)Oc2ccc3ccccc3c2)c1` [Tolnaftate] returned a growth under setting [1] of 0.272 ± 0.02; a growth under setting [2] of 0.268 ± 0.012; a growth under setting [3] of 0.165 ± 0.016; a growth under setting [4] of 0.11 ± 0.011; a growth under setting [5] of 0.163 ± 0.0066.
Taken in the same sequence, the figures for `COc1cc(C)nc(-n2nc(C)cc2OC)n1` [Epirizole] were 0.263 ± 0.012, 0.249 ± 0.0083, 0.178 ± 0.019, 0.18 ± 0.0057 and 0.139 ± 0.005.
Taken in the same sequence, the figures for `COC(=O)C1=C(C)NC(C)=C(C(=O)OCC(C)C)C1c1ccccc1[N+](=O)[O-]` (stereo not given) [Nisoldipine] were 0.189 ± 0.022, 0.1989 ± 0.0016, 0.133 ± 0.0061, 0.101 ± 0.011 and 0.112 ± 0.0029.

Values taken from the supplement of paper PMC9262897, “Low-cost anti-mycobacterial drug discovery using engineered E. coli” (Nature Communications, 2022).
